Most compounds without a hit are left out; they make up all but 3.5% or so of the library.
TEAD-YAP inh – TEAD-YAP interaction inhibition, primary screen, TEAD-YAP interaction inhibitor project, luminescence, HEK-TIYL cells; TEAD-Gal4/YAP UAS-luciferase luminescence; 640,000 tested, 1.4% active; inhibition, % at 9.12 µM; in the data active = inhibition above about 32%;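 also: 0% = median of test compound wells and 100% = reference inhibitor wells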
GPR151 activ – activators of human GPR151, primary screen, cell-based, PathHunter beta-arrestin, luminescence; G-protein coupled receptor 151 (Homo sapiens), Q8TDV0; PathHunter beta-arrestin GPR151 cells; activation, % at 11.2 µM; 650,000 tested, 1% active; in the data active = activation above about 4.9%;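 also: 0% = median of compound wells and 100% = cells with positive control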
Target sequence (Q8TDV0 whole entry, looked up): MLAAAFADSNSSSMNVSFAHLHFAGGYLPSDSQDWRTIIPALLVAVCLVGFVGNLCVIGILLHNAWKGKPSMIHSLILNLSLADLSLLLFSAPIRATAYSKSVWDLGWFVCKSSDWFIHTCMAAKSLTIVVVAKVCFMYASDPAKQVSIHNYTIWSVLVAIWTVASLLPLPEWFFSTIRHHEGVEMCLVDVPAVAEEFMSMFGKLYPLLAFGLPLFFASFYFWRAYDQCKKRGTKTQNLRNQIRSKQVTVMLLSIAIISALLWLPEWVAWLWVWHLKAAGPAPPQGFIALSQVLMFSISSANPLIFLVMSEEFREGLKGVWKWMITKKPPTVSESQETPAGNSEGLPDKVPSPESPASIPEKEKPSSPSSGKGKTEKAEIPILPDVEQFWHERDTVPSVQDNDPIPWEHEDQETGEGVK
MITF primary – MITF inhibitors, primary screen, biochemical, AlphaScreen, human; 650,000 tested, 0.91% active; inhibition, % at 2.6 µM; AlphaScreen MITF homodimerization, bead proximity signal; Microphthalmia-associated transcription factor (Homo sapiens), O75030; in the data active = inhibition above about 50%;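 also: 0% = vehicle wells with protein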
FBW7 activator – FBW7 E3 ligase activators, primary screen, biochemical, AlphaScreen, human | normalized activity (activation), % at 26.1 µM | 650,000 tested, 0.13% active | F-box/WD repeat-containing protein 7 (Homo sapiens), Q969H0 | AID 1259310, 2017 | AlphaScreen FBW7–phospho-cyclin E peptide binding, activator screen; in the data active = normalized activity above about 1.9%;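 also: purified mutant Fbw7 with reduced substrate affinity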
* marks the source's active call; other numbers are inactive results.

SMILES | TEAD-YAP inh | GPR151 activ | MITF primary | FBW7 activator
CC(C)(C)c1ccc(C(=O)N2CCCCCC2=O)cc1 | 55* | -1 | -7 | 0
Cc1ccc(C2=NNC(c3ccc(O)cc3O)S2)cc1 (stereo unspecified) | 80* | -1 | 10 | 1
CCC(CO)Nc1ccc2ncc(-c3ccccc3F)n2n1 (stereo unspecified) | 42* | -1 | 2 | 1
O=C(CN1C(=O)CSC1=O)c1ccc(Cl)cc1 | 0 | 1 | -6 | 0
CCC(=O)NC(c1ccc(OC)cc1)c1cc([N+](=O)[O-])c2cccnc2c1O (stereo unspecified) | -3 | -2 | 55* | -1
COc1cc(-c2cnn3ccc(NCCO)nc23)ccc1O | 1 | -1 | -22 | 0
CCCCN(CC)S(=O)(=O)c1ccc(C(=O)Nc2ccc3sc(C)nc3c2)cc1 | 53* | 0 | 21 | 0
COc1cc(C(=O)Nc2ncc(Cc3ccccc3)s2)cc(OC)c1OC | 53* | 2 | 3 | 0
CC(C)c1ccc2oc(-c3ccc(N)cc3)nc2c1 | 80* | -1 | 0 | 0
Cc1cccc(N2CCN(C(=O)c3ccc(SCc4cc(F)ccc4F)c([N+](=O)[O-])c3)CC2C)c1 (stereo unspecified) | 22 | 1 | 12 | 0
CCOC(=O)c1ccc(CN(Cc2ccccc2)S(=O)(=O)c2ccc([N+](=O)[O-])cc2)cc1 | 10 | 0 | 5 | 0
COc1cncc(-c2cncc(-c3ccccc3N(C)C)n2)c1 | 36* | 1 | -1 | 0
CC(C)n1cnc2c(NCCCN3CCCC3=O)nc(Nc3nc4ccccc4n3C)nc21 | 3 | 2 | 0 | 0
CC(NC(=O)Cc1ccc(Br)cc1)c1ccc(S(N)(=O)=O)cc1 (stereo unspecified) | 2 | -1 | 12 | 0
O=C(CCCC1=NS(=O)(=O)c2ccccc2N1)NC1CCCCCC1 | 2 | 1 | 7 | 0
Clc1ccc2nc(C3CCN(Cc4nnnn4C4CCCC4)CC3)[nH]c2c1 | 37* | -1 | 3 | 0
COc1ccc(-c2nc(N)c3ncn(-c4ccsc4)c3n2)cc1 | 36* | 0 | 6 | 0
Cc1[nH]c2ccccc2c1C(Nc1nccs1)c1ccc(F)cc1 (stereo unspecified) | -28 | 0 | 4 | 0
CCOc1ccccc1C(=O)N[C@H](C(=O)Nc1ccc(C(C)=O)cc1)C(C)C | -2 | 0 | 2 | 0
Cc1ccc(S(=O)(=O)C(CNS(=O)(=O)c2ccccc2)c2cccs2)cc1 (stereo unspecified) | 5 | 0 | 21 | 0
Cc1ccc(OCC(=O)Nc2cccc(C(=O)O)c2)cc1 | 69* | 4 | -10 | 0
COc1ccc(NS(=O)(=O)c2cc(C(=O)Nc3ccccc3)ccc2OC)cc1 | 2 | -1 | -1 | 0
CCC1=Nc2cc(C(=O)NCCOC)ccc2Sc2ccccc21 | 57* | 2 | 5 | 0
CC(=O)NC1=NN(C(C)=O)C(C)(c2cccs2)S1 (stereo unspecified) | 60* | -1 | 1 | 0
NC(=O)c1ccc(-c2nc(NCCc3ccc(O)cc3)c3ncn(C4CCCCC4)c3n2)cc1 | 44* | 1 | 0 | 0
SMILES | TEAD-YAP inh | GPR151 activ | MITF primary | FBW7 activator
Cc1cccc(OCCCCNCCO)c1C | 13 | -1 | -8 | 0
O=S(=O)(c1ccc(Cl)c(Cl)c1)N1CCc2ccccc21 | 14 | 1 | -7 | 0
CCCCOC(=O)CSC1=C(C#N)C(c2ccc(Cl)cc2)CC(=O)N1 (stereo unspecified) | 2 | -1 | 6 | 0
C=CCn1c(Sc2ccc([N+](=O)[O-])cn2)nnc1-c1ccc(OC)cc1 | 48* | 0 | -7 | 0
COc1ccc(Nc2c(-c3ccccc3)c(=O)c2=O)cc1 | 60* | 1 | -2 | 0
Cc1nc2sccn2c1-c1csc(Nc2ccc(Cl)cc2)n1 | 50* | 0 | 14 | 0
Clc1ccc(-n2ncc3c(N4CCOCC4)ncnc32)cc1 | 80* | 0 | -9 | 0
O=[N+]([O-])c1cc(CN2CCN(C/C=C/c3ccccc3)CC2)ccc1O | 4 | 1 | 1 | 0
COc1ccc(S(=O)(=O)Nc2ccc(OC)cc2OC)cc1 | 61* | 0 | -1 | 0
CCOC(=O)C1CCCN(c2c(NCCCN3CCN(C)CC3)c(=O)c2=O)C1 (stereo unspecified) | 5 | 0 | -3 | 0
COc1ccc(-c2nc(N)c3ncn(-c4ccsc4)c3n2)cn1 | 62* | 0 | -8 | 0
CS(=O)(=O)Nc1ccc(-c2cnc3cccc(Nc4cc(-c5ccccc5)ccn4)c3c2)cc1 | 12 | -1 | 21 | 2.4*
O=C(CSc1nnc2ccc(-c3cccnc3)nn12)N1CCCC1 | -9 | -1 | -2 | 0
COC1C(O)CC(OC2CC(Oc3cc4cc5c(c(O)c4c(O)c3C)C(=O)[C@@H](OC3CC(OC4CC(OC6CC(C)(O)C(C)C(C)O6)C(O)C(C)O4)C(O)C(C)O3)[C@H]([C@H](OC)C(=O)[C@@H](O)[C@@H](C)O)C5)OC(C)C2OC(C)=O)OC1C (stereo partly specified) | 96* | -1 | 3 | 0
COc1cc(C(=O)Nc2cccc(-n3cc(NC(=O)Cc4ccccc4)cn3)c2)cc(OC)c1OC | -1 | 0 | -6 | 0
O=C(N/N=C/c1ccc([N+](=O)[O-])cc1)C(=O)N/N=C/c1ccc([N+](=O)[O-])cc1 | 4 | 4 | -14 | 0
Cc1ccc(C(=O)NCc2cccnc2)c(NCc2cccnc2)n1 | 8 | 0 | 7 | 1
NC(=O)C1CCCN1c1nc(-c2cccs2)nc2ccccc12 (stereo unspecified) | 3 | 0 | -7 | 0
N#Cc1nc(N2CCCC2)nc(N2CCCC2)n1 | 37* | 0 | 4 | 0
CSCC(=O)N1CCOc2ccc(CN3CCOCC3)cc2C1 | 8 | -1 | 12 | 0
O=C(COc1ccc(Br)cc1)OCc1ccccc1 | -4 | -1 | 7 | 1.9*
O=S(=O)(c1ccc2ccccc2c1)N1CCC(N2CCCC2)CC1 | -9 | 5 | 21 | 1
COc1ccc(SCCCC(=O)Nc2c3c(nn2C)CCC3)cc1 | 45* | 0 | 10 | 0
Cn1cc(S(=O)(=O)N2CCc3ccccc32)cc1C(=O)NC(C)(C)C | 37* | 1 | -11 | 0
O=C(NCCc1nnc2n1CCN(Cc1c(F)cccc1F)CC2)C1CCC1 | 1 | 0 | -9 | 0
SMILES | TEAD-YAP inh | GPR151 activ | MITF primary | FBW7 activator
CCOc1cccc2cc(-c3csc(Nc4ccc(C(C)=O)cc4)n3)c(=O)oc12 | 3 | 1 | 11 | 0
Cc1ccc(CSc2nc3ccccc3c(=O)n2CC2CCCO2)cc1 (stereo unspecified) | -8 | -1 | -8 | 0
Cc1cccc(OCC(=O)N(CCn2cccn2)c2nc3c(F)cccc3s2)c1 | 43* | 1 | 8 | 0
COC(=O)c1ccccc1Sc1c(-c2ccccc2)nc2ncccn12 | 45* | 1 | 7 | 0
COc1ccc2nc(C)cc(Nc3ccc(Oc4ccc(Cl)cc4)c(Cl)c3)c2c1 | 44* | 0 | 0 | 0
COc1ccc(C2C(C#N)=C(N)Oc3n[nH]c(C)c32)c(OC)c1OC (stereo unspecified) | -4 | 0 | -6 | 0

Bioassay records: PubChem BioAssay, The Scripps Research Institute Molecular Screening Center
